# Where a name gives a salt, the structure may show the parent alone. ± gives the standard deviation of the averaged measurements.
# Experiments:
# Assay in all cases: growth (OD600 after 10 h); higher = more growth (less inhibition)
# [1] = test system: E. coli TESEC Alr+ wild-type control; conditions: compound 0.1 mM; raw OD600 reference: median of DMSO wells 0.241, cell-free background 0.041
# Procedure: (§1)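 TESEC Mtb Alr E. coli, or the Alr+ wild-type control, in 384-well plates with Prestwick library compounds at 0.1 mM and 1% DMSO, across arabinose induction levels of 1E3 to 1E7 nM. Growth is read as OD600 after 10 h at 37 °C in triplicate biological replicates.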
# E. coli TESEC Mtb Alr [2] = conditions: compound 0.1 mM
# Procedure: as §1
# E. coli TESEC Mtb Asd = conditions: compound 0.1 mM
# Procedure: (§2)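 TESEC E. coli strains in which the native enzyme is deleted and replaced by arabinose-inducible Mtb Asd, DapB, CysH or TrpD, each grown in its selective medium. Strains were screened against the Prestwick library at 0.1 mM and 1% DMSO in 384-well format at low and high arabinose induction. Growth is read as OD600 after 10 h in triplicate.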
# E. coli TESEC Mtb DapB = conditions: compound 0.1 mM
# Procedure: as §2
# [3] = test system: E. coli TESEC Alr+ wild-type control; conditions: compound 0.1 mM; raw OD600 reference: median of DMSO wells 0.49, cell-free background 0.052
# Procedure: (§3)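 TESEC Mtb Alr E. coli (ΔaraC ΔtolC ΔentC Δalr ΔdadX, arabinose-inducible Mtb Alr) or the Alr+ wild-type control strain, grown in defined M9-fructose medium without D-alanine in 96-well plates with Prestwick library compounds at 0.1 mM and 1% DMSO. Low Alr induction is 0.1 µM arabinose and high induction is 10 mM arabinose.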
# E. coli TESEC Mtb Alr [4] = conditions: compound 0.1 mM; remark: listed apart in the source
# Procedure: as §3
# [5] = arabinose 1000 nM, raw OD600 reference: median of DMSO wells 0.294, cell-free background 0.041
# [6] = arabinose 10000 nM, raw OD600 reference: median of DMSO wells 0.264, cell-free background 0.041
# [7] = arabinose 100000 nM, raw OD600 reference: median of DMSO wells 0.201, cell-free background 0.041
# [8] = arabinose 1000000 nM, raw OD600 reference: median of DMSO wells 0.193, cell-free background 0.041
# [9] = arabinose 10000000 nM, raw OD600 reference: median of DMSO wells 0.146, cell-free background 0.041
# [10] = arabinose induction (level): High, raw OD600 reference: median of DMSO wells 0.331, cell-free background 0.041
# [11] = arabinose induction (level): Low, raw OD600 reference: median of DMSO wells 0.417, cell-free background 0.041
# [12] = arabinose induction (level): High, raw OD600 reference: median of DMSO wells […], cell-free background 0.041
# [13] = arabinose induction (level): Low, raw OD600 reference: median of DMSO wells 0.227, cell-free background 0.041
# [14] = arabinose 100 nM, raw OD600 reference: median of DMSO wells 0.413, cell-free background 0.052
# [15] = arabinose 10000000 nM, raw OD600 reference: median of DMSO wells […], cell-free background 0.052
Structure (SMILES),growth [1],growth (E. coli TESEC Mtb Alr [2]; [5]),growth (E. coli TESEC Mtb Alr [2]; [6]),growth (E. coli TESEC Mtb Alr [2]; [7]),growth (E. coli TESEC Mtb Alr [2]; [8]),growth (E. coli TESEC Mtb Alr [2]; [9]),growth (E. coli TESEC Mtb Asd; [10]),growth (E. coli TESEC Mtb Asd; [11]),growth (E. coli TESEC Mtb DapB; [12]),growth (E. coli TESEC Mtb DapB; [13]),growth [3],growth (E. coli TESEC Mtb Alr [4]; [14]),growth (E. coli TESEC Mtb Alr [4]; [15])
CN1CCC(=C2c3ccccc3CCc3sccc32)CC1 [Pizotifen malate],0.127 ± 0.006,0.133 ± 0.0045,0.0893 ± 0.0025,0.0952 ± 0.0015,0.0482 ± 0.0045,0.0637 ± 0.00071,0.148 ± 0.013,0.181 ± 0.012,0.178 ± 0.0086,0.193 ± 0.0037,0.146 ± 0.012,0.402 ± 0.027,0.132 ± 0.054
NC1CCN(c2c(F)cc3c(=O)c(C(=O)O)cn(C4CC4)c3c2Cl)C1 (stereo not given) [Clinafloxacin],0.0416 ± 0.0001,0.0399 ± 0.00042,0.0399 ± 0.00047,0.0418 ± 0.0019,0.03957 ± 5.8e-05,0.04037 ± 0.00015,0.0476 ± 0.0014,0.0476 ± 0.0014,0.0489 ± 0.0013,0.0481 ± 0.00067,0.05277 ± 0.00038,0.05347 ± 0.0004,0.0504 ± 0.00086
N=C(N)NS(=O)(=O)c1ccc(N)cc1 [Sulfaguanidine],0.249 ± 0.013,0.292 ± 0.029,0.26 ± 0.0047,0.227 ± 0.027,0.173 ± 0.0041,0.143 ± 0.0034,0.38 ± 0.028,0.383 ± 0.021,0.203 ± 0.0078,0.249 ± 0.032,0.431 ± 0.022,0.41 ± 0.016,0.383 ± 0.022
CCN(CC)CCNC(=O)c1cc(Br)c(N)cc1OC [Bromopride],0.243 ± 0.025,0.312 ± 0.011,0.256 ± 0.0069,0.196 ± 0.0058,0.181 ± 0.006,0.1557 ± 0.00098,0.467 ± 0.025,0.4797 ± 0.0047,0.196 ± 0.014,0.256 ± 0.033,0.428 ± 0.011,0.4074 ± 0.0017,0.316 ± 0.022
C[C@H](Cc1cc2c(c(C(N)=O)c1)N(CCCO)CC2)NCCOc1ccccc1OCC(F)(F)F [Silodosin],0.1773 ± 0.001,0.251 ± 0.0074,0.273 ± 0.0053,0.171 ± 0.019,0.158 ± 0.015,0.14 ± 0.0083,0.302 ± 0.092,0.474 ± 0.012,0.201 ± 0.02,0.206 ± 0.033,0.442 ± 0.056,0.407 ± 0.011,0.329 ± 0.018
O=C1Cc2cc(CCN3CCN(c4nsc5ccccc45)CC3)c(Cl)cc2N1 [Ziprasidone  Hydrochloride],0.133 ± 0.0045,0.174 ± 0.008,0.249 ± 0.0058,0.195 ± 0.0098,0.179 ± 0.0086,0.201 ± 0.0095,0.418 ± 0.051,0.363 ± 0.035,0.222 ± 0.027,0.308 ± 0.076,0.427 ± 0.011,0.378 ± 0.0087,0.338 ± 0.013
CCOC(=O)NNc1nncc2ccccc12 [Todralazine hydrochloride],0.252 ± 0.0065,0.3001 ± 0.00089,0.252 ± 0.0082,0.246 ± 0.03,0.181 ± 0.0025,0.16 ± 0.005,0.361 ± 0.1,0.346 ± 0.078,0.206 ± 0.011,0.275 ± 0.03,0.452 ± 0.021,0.406 ± 0.0052,0.271 ± 0.17
C[N+](C)(CCOc1ccccc1)Cc1ccccc1.O=C([O-])c1cc2ccccc2cc1O [Bephenium hydroxynaphthoate],0.175 ± 0.0073,0.266 ± 0.017,0.207 ± 0.0049,0.203 ± 0.0078,0.104 ± 0.0033,0.134 ± 0.0047,0.486 ± 0.047,0.365 ± 0.069,0.176 ± 0.046,0.216 ± 0.019,0.509 ± 0.023,0.381 ± 0.016,0.263 ± 0.0088
CCOC(=O)n1ccn(C)c1=S [Carbimazole],0.239 ± 0.0029,0.297 ± 0.0079,0.27 ± 0.012,0.192 ± 0.0037,0.212 ± 0.0081,0.145 ± 0.0022,0.346 ± 0.079,0.284 ± 0.037,0.216 ± 0.011,0.239 ± 0.025,0.607 ± 0.05,0.424 ± 0.011,0.407 ± 0.0073
CN(C)CCC(c1ccccc1)c1ccccn1 (stereo not given) [Pheniramine maleate],0.241 ± 0.014,0.289 ± 0.0087,0.242 ± 0.0091,0.191 ± 0.0028,0.162 ± 0.0033,0.14 ± 0.0047,0.248 ± 0.064,0.408 ± 0.014,0.201 ± 0.022,0.213 ± 0.019,0.455 ± 0.059,0.41 ± 0.006,0.345 ± 0.015
C#C[C@]1(O)CC[C@H]2[C@@H]3CCC4=CC(=O)CC[C@@H]4[C@H]3CC[C@@]21CC [Norgestrel-(-)-D],0.225 ± 0.017,0.271 ± 0.0042,0.2581 ± 0.0012,0.193 ± 0.014,0.179 ± 0.0092,0.145 ± 0.007,0.374 ± 0.051,0.429 ± 0.018,0.191 ± 0.0085,0.234 ± 0.04,0.517 ± 0.04,0.413 ± 0.018,0.331 ± 0.039
O=C(O[C@@H]1C[C@@H]2C[C@H]3C[C@H](C1)N2CC3=O)c1c[nH]c2ccccc12 [Dolasetron mesilate],0.204 ± 0.0058,0.25 ± 0.0086,0.238 ± 0.0033,0.137 ± 0.0054,0.0823 ± 0.0017,0.114 ± 0.0051,0.226 ± 0.044,0.482 ± 0.053,0.192 ± 0.019,0.217 ± 0.016,0.473 ± 0.027,0.405 ± 0.016,0.23 ± 0.036
Cc1cc2c(s1)Nc1ccccc1N=C2N1CCN(C)CC1 [Olanzapine],0.207 ± 0.0059,0.286 ± 0.014,0.267 ± 0.0071,0.183 ± 0.015,0.158 ± 0.006,0.136 ± 0.0056,0.305 ± 0.043,0.457 ± 0.018,0.213 ± 0.029,0.249 ± 0.026,0.502 ± 0.029,0.403 ± 0.014,0.319 ± 0.01
CCCC1C(=O)N2C(N(C)C)=Nc3ccc(C)cc3N2C1=O (stereo not given) [Azapropazone],0.226 ± 0.0057,0.287 ± 0.0066,0.2549 ± 0.002,0.178 ± 0.011,0.158 ± 0.0037,0.134 ± 0.0021,0.195 ± 0.031,0.323 ± 0.064,0.185 ± 0.015,0.206 ± 0.025,0.483 ± 0.02,0.399 ± 0.013,0.301 ± 0.0094
CCCN[C@H]1CCc2nc(N)sc2C1 [Pramipexole dihydrochloride],0.237 ± 0.0095,0.289 ± 0.004,0.258 ± 0.0086,0.207 ± 0.015,0.191 ± 0.01,0.15 ± 0.0057,0.262 ± 0.068,0.334 ± 0.02,0.174 ± 0.013,0.209 ± 0.013,0.64 ± 0.0092,0.406 ± 0.013,0.363 ± 0.012
